Data as given in PubChem BioAssay AID1240 (Sanford-Burnham Center for Chemical Genomics, 2008).
Hit rate of the full screen: of about 50,000 compounds, about 800 (1.6%) showed an effect of 50% or more. The sample as a whole holds a higher share of strong results than the screen did.

Molecular target: Bcl-2-like protein 10 (Homo sapiens) (UniProt Q9HD36)
Test: TR3 peptide-Bcl-B binding displacers, biochemical primary FP assay, phenotype converters (AID 1240);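 note: 0% = Bcl-B with tracer peptide and DMSO and 100% = tracer peptide lacking Bcl-B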
Conditions: GST-Bcl-B / FITC-TR3 peptide fluorescence polarization; stronger effect = higher value; compound at 3.75 mg/L

Bcl-2-like protein 10 (Homo sapiens), sequence (Q9HD36 whole entry, looked up): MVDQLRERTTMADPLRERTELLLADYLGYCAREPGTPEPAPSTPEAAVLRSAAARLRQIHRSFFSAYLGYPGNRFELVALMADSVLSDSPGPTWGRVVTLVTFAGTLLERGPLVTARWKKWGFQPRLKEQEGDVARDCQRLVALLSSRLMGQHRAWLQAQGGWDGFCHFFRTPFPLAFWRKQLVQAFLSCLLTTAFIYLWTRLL

SMILES	displacement [%]
CC(=O)Nc1ccc(NC(=O)CSc2ccccn2)cc1	-2.6
Cc1cccc(OCCn2cc(/C=C3/SC(=S)N(C)C3=O)c3ccccc32)c1	15.1
CN(C)c1ccc(/C=C/c2nc3ccccc3c(=O)n2-c2cccc3ccccc23)cc1	105
O=C(Cn1cc(/C=C2\SC(=S)NC2=O)c2ccccc21)Nc1ccccc1	-11.9
N#C/C(=C/c1ccc(Cl)cc1)C(=O)Nc1cccc(Br)c1	-9.8
Cc1ccc(NC(=O)COC(=O)c2ccn(C)n2)cc1	13.5
CCN1C(=O)/C(=C\c2cccc(OCc3cccc4ccccc34)c2)SC1=S	4.6
O=c1[nH]c(=O)n(-c2ccc(Cl)cc2)c(O)c1C=Nc1cccc(F)c1	10
O=C1NC(=O)N(c2ccccc2)C(=O)/C1=C\c1ccc(Cl)cc1	1.4
O=C1c2ccccc2-c2onc3ccc(Sc4ccccc4)c1c23	17.9
CCC1=NN2C(=N)/C(=C/c3ccc(-c4ccc(F)cc4)o3)C(=O)N=C2S1	69.2
CC(C)NC(=O)C12CC3CC(C1)CC(C(=O)NC(C)C)(C3)C2	1.3
COC(=O)C1=C(C)N(c2ccc(C)c(C)c2)/C(=C/c2ccco2)C1=O	8.8
O=C(CSc1ccccn1)Nc1ccc2c(c1)C(=O)c1ccccc1C2=O	54.6
CC(=O)NC1=NC(=O)/C(=C\c2ccc(Br)o2)S1	1.4
COc1cc(/C=C(\C#N)c2nc3ccccc3[nH]2)ccc1OCC(=O)O	43.5
N#C/C(=C\c1ccccc1Cl)c1nc(-c2cccs2)cs1	-9.2
O=C1NC(=Nc2ccc(Cl)cc2)SC1Cc1cccc([N+](=O)[O-])c1 (stereo not drawn)	-4.7
COc1ccc(/C=C/C(=O)c2ccc(Br)cc2)cc1[N+](=O)[O-]	12.9
O=C1OC(c2ccccc2F)=N/C1=C\c1cccc(I)c1	-0.4
O=C(c1sc2ccccc2c1Cl)N1CCN(Cc2ccc3c(c2)OCO3)CC1	0.4

SMILES	displacement [%]
O=C1c2ccccc2-n2c1cc(C=Nc1ccc(Cl)cc1)c2O	112
Cc1ccc(S(=O)(=O)Nc2ccccc2C(=O)Nc2ccccc2)cc1	9.6
COc1ccc(Nc2ncnc3ccc(C)cc23)cc1	9
O=C(CCN1C(=O)/C(=C/c2ccc(F)cc2)SC1=S)Nc1cc([N+](=O)[O-])ccc1O	25.6
O=C1C(=Cc2ccc(I)o2)C(=O)c2ccccc21	37.1
Cc1c(C(=O)O)cccc1-n1c(=O)c2cc3c(=O)n(-c4cccc(C(=O)O)c4C)c(=O)c3cc2c1=O	14
CCOC(=O)C1=C(C)N=c2s/c(=C\c3ccc(C(=O)O)cc3)c(=O)n2C1c1ccc(OC)c(OC)c1 (stereo not drawn)	-22.8
COc1ccc(C2=C/C(=C/c3ccc(Cl)cc3)C(=O)O2)cc1OC	105
CSc1nc(-c2ccccc2)nc2[nH]ccc(=O)c12	110
COc1cc(/C=C2/C=C(c3ccccc3)OC2=O)ccc1C	-4.5
CCOc1ccc(N2C(=O)NC(=O)/C(=C\c3ccc(N(CC)CC)cc3OC)C2=O)cc1	55.1
O=C1/C(=C/c2ccc(Br)cc2)SC(=S)N1Cc1ccco1	104
CC1(O)c2ccccc2C(=O)N1Cc1ccccc1 (stereo not drawn)	12.6
Cc1ccc(C23CC4CC(CC(C(=O)Nc5ccc(F)cc5F)(C4)C2)C3)cc1	-3.1
Cc1ccc(N(CC(=O)N(Cc2ccccc2)Cc2ccccc2)S(C)(=O)=O)cc1	-7.5
Cc1ccc(NCC(=O)N/N=C\c2ccc(OCc3ccccc3)cc2)cc1	6.5
CC(=O)NC1=NC(=O)/C(=C\c2ccc(N(C)C)cc2)S1	-23.2
O=c1nc(/C=C/c2cc3c(cc2Br)OCO3)cc(C(F)(F)F)[nH]1	115
Cc1c(-c2ccc(Cl)cc2)nc2ccccc2c1C(=O)O	-6.5
O=C(Cc1ccc(Br)cc1)N1CCN(c2ccccc2)CC1	9.8
O=C1NC(=Nc2cccnc2)S/C1=C\c1ccc(Br)cc1	12.1

SMILES	displacement [%]
COc1ccc(C(=O)c2c(N)c(C#N)c(C)n2-c2ccccc2)cc1	9.3
COc1c(Br)cc(Br)cc1/C=c1\sc2nc3ccccc3n2c1=O	21.9
O=C(C1=C(O)C(=O)N(c2nncs2)C1c1ccc(Cl)cc1)c1cccs1 (stereo not drawn)	125
O=C1/C(=C\c2ccc3c(c2)OCO3)N=C(c2ccccc2)N1c1ccc(F)cc1	179
C/C(=N\NC(=O)CCc1c(C)n[nH]c1C)c1ccc(N)cc1	-4
Cc1ccc(-c2noc(-c3cccc([N+](=O)[O-])c3C)n2)cc1	6.9
O=C(O)CSc1nnc(-c2ccco2)n1-c1ccccc1	0.4
CCOC(=O)c1c(NC(=O)Cc2ccc(Cl)cc2)sc(C(=O)Nc2ccc(OC)cc2OC)c1C	18.5
COc1ccccc1NC(=O)c1cccc2c(Br)cccc12	-5.4
CCOc1cc(/C=C2\C=C(c3ccc(Br)cc3)OC2=O)ccc1OC(C)=O	12.6
COC(=O)c1ccc(/C=c2\sc3nc(-c4ccc(C)cc4)nn3c2=O)cc1	10.7
Cc1ccc(/C(=N\S(=O)(=O)c2cccc([N+](=O)[O-])c2)Nc2ccccc2)cc1	13.2
CCOC(=O)c1c(NC=O)sc2c1CCC/C2=N\O	148
CC(=O)NC1=NC(=O)/C(=C/c2cc(C)n(-c3ccc(C(=O)O)cc3)c2C)S1	-89.7
COc1cc(C(=O)NCc2cccc3ccccc23)cc(OC)c1OC	9.9
O=[N+]([O-])c1ccc(F)c(NS(=O)(=O)c2cc(Cl)ccc2Cl)c1	-1.9
CC(C)c1ccc(C2OC3(C(=O)c4ccccc4C3=O)C3C(=O)N(c4ccc(Cl)c(Cl)c4)C(=O)C23)cc1 (stereo not drawn)	4.5
Cc1ccc(/C=N\N2CCN(c3ccccc3)CC2)cc1	-3.9
COCCOC(=O)c1c(C)oc2ccc(OCc3c(F)cccc3Cl)cc12	6.9
O=C(c1ccc(N2CCN(C(=O)c3ccccc3F)CC2)cc1)c1cccc(F)c1	-53.4
C=CCN1C(=O)/C(=C\c2ccc(-c3ccc(F)cc3)o2)C(=O)NC1=S	-3.3
